The whole screen tested about 66,000 compounds, of which about 960 (1.5%) showed an effect of 50% or more. The full list was thinned out, with strong results kept by preference.
System: Trypanosoma brucei
Assay: Trypanosoma brucei 72 hour study
Assay type: functional, organism-based
Parameters: scale not given: in the data most compounds retested in dose-response had high values

Row | SMILES | Percent Effect (30.3 µM, […]) [%] | Percent Effect (30 µM, 30.03 µM) [%]
1 | COc1ccc(CN2CCn3c(CO)nnc3C2)cc1CN1CCCC1.O=C(O)CC(O)(CC(=O)O)C(=O)O | -29.63 | 
2 | COc1ccc(-n2ccnc2-c2ccc(C(=O)O)s2)cc1CO |  | -62.12
3 | NC(=O)c1c[nH]nc1NC(=O)c1cccc(Cl)c1 | -12.02 | 
4 | O=C(NCC1OCCc2cn(CC3CCOCC3)nc21)c1ccsc1.O=C(O)C(F)(F)F (stereo unspecified) |  | -82.86
5 | Cc1ccc(CN2CCc3onc(C(=O)N4CCCC4)c3C2)o1.O=C(O)C(F)(F)F | 0.525 | 
6 | CC(C)CN1CCc2c(CN(C)Cc3ccco3)cncc2C1.Cl.Cl.Cl | -2.843 | 
7 | CN(C)S(=O)(=O)c1ccc(-c2nc(C#N)c(NC3CCCCC3)o2)o1 |  | -26.33
8 | CCN1CCCC(O)(c2nc(C)c(CCOc3ccccc3F)s2)CC1 (stereo unspecified) | -7.056 | 
9 | COc1ccc(Cn2c(C3CCNCC3)cc3cccnc32)cc1.Cl | 99.58 | 
10 | CC(C)c1noc(CCNC(=O)NCC2COc3ccccc3O2)n1 (stereo unspecified) |  | -35.89
11 | Cn1ccnc1CN1CCC(F)(F)C2(CCN(c3cccnc3)C2)C1.O=C(O)C(F)(F)F.O=C(O)C(F)(F)F (stereo unspecified) | -58.8 | 
12 | CC(C)n1nc(CN2CCCCC2)c2c1CN(C(=O)c1ccno1)C2.O=C(O)C(F)(F)F | -65.47 | 
13 | Cc1nn(C(C)C)c(C)c1S(=O)(=O)Nc1cccc(F)c1 |  | -2.912
14 | Cc1ccc(N2CCC3(CN(Cc4ccncc4)CCC3(F)F)C2)nn1.O=C(O)C(F)(F)F.O=C(O)C(F)(F)F (stereo unspecified) | -39.6 | 
15 | CCCN(CCC)c1ncc(S(=O)(=O)c2ccc(C)cc2)c(N)n1 | 0.2073 | 
16 | Cc1nnc(NC(=O)c2cc(S(=O)(=O)N3CCSCC3)c[nH]2)s1 |  | 37.66
17 | Cc1c(CN2CC[C@@H](N3CCC(O)CC3)[C@H](O)C2)[nH]c2ccc(Cl)cc12 |  | -14.51
18 | COc1cccc(C(=O)N2CCc3nc(C4CCCN4)ncc3C2)c1.Cl (stereo unspecified) | -17.69 | 
19 | CCOCc1cc(CN2CCn3c(CO)nnc3C2)ccc1OC.O=C(O)CC(O)(CC(=O)O)C(=O)O | -50.73 | 

Row | SMILES | Percent Effect (30.3 µM, […]) [%] | Percent Effect (30 µM, 30.03 µM) [%]
20 | COC(=O)C(CCSC)NC(=O)Cc1c(C)nn(-c2ccccc2)c1C (stereo unspecified) | 100.4 | 
21 | O=C1CC2(CCN(Cc3ccoc3)CC2)CN1Cc1cc(F)cc(F)c1 |  | -15.51
22 | Cc1ccc(-c2cc(C(F)(F)F)nc(N3CCOCC3)n2)s1 |  | -24.17
23 | O=C(Nc1ccccn1)NC1CCN(c2ccccc2OC(F)F)C1 (stereo unspecified) |  | -33.53
24 | Cc1cccc(CNC2CCCc3c2cnn3C)c1.Cl (stereo unspecified) |  | 5.756
25 | Cc1cc(C)c(CNC(=O)NCc2ccc(F)cc2)c(=O)[nH]1 | -10.32 | 
26 | COCc1nc(N(C)C)ncc1C(=O)NC(C)c1ccccc1 (stereo unspecified) | -21.32 | 
27 | CCCC(=O)N(CCCN1CCOCC1)c1nc2c(Cl)cccc2s1.Cl | 55.71 | 
28 | CN(C)CC1(O)CCN(C(=O)Cc2ccc(Cl)c(Cl)c2)C1 (stereo unspecified) |  | -2.195
29 | CN(c1ncnc2ccccc12)C1CCCN(c2cccnn2)C1 (stereo unspecified) | -20.2 | 
30 | Cc1ccc(CN2CCN(C3CCCC3)CC2CCO)o1 (stereo unspecified) |  | -4.422
31 | CCc1n[nH]c(C2CN(C(=O)CCn3ccccc3=O)CCO2)n1 (stereo unspecified) | 7.899 | 
32 | CC(=O)c1ccc(NC(=O)c2ccc3c(c2)C2(CCCCC2)CN3)cc1.O=C(O)C(F)(F)F | -13.93 | 
33 | O=C(O)C(F)(F)F.O=C(c1cccs1)N1CCCC2(COCCN(c3cccnc3)C2)C1 (stereo unspecified) | -669.5 | 
34 | Cc1ccc(-c2ccc(C3CNCCO3)nc2)cc1.Cl (stereo unspecified) | 88.62 | 
35 | CC(=O)Nc1cc(CCC2CCN(C(=O)c3ccccn3)CC2)ccn1 | -19.84 | 
36 | CNC(=O)CC1CCN(Cc2nc(-c3ccc(SC)cc3)oc2C)CC1 | 15.19 | 
37 | COc1c(C)cnc(CN(C)C2CCCCC2)c1C |  | 75.58
38 | Cc1cc2ncc(CN(C)C)c(C3CCN(C)CC3)n2n1 | 99.05 | 

Row | SMILES | Percent Effect (30.3 µM, […]) [%] | Percent Effect (30 µM, 30.03 µM) [%]
39 | Cc1nn(C)c2c(=O)n(CC(=O)NCC3CCCO3)ccc12 (stereo unspecified) |  | -1.766
40 | COc1cccc(S(=O)(=O)Cc2noc(CC(C)C)n2)c1 | 1.682 | 
41 | Cl.O=C(NCc1ccccc1)C1=NOC2(CCNC2)C1 (stereo unspecified) |  | 2.25
42 | Cc1nc[nH]c1CN(Cc1ccccc1)C1CC(C)(C)NC(C)(C)C1.O=C(O)CC(O)(CC(=O)O)C(=O)O | 9.969 | 
43 | CC(CNCc1ccc(Cl)cc1)Oc1ccccn1.Cl (stereo unspecified) |  | -4.288
44 | Cc1cc(C(=O)N2CCc3nc(C4CCCN4)ncc3C2)cs1.Cl (stereo unspecified) | -23.19 | 
45 | CC(C)(C)CN1CC(O)CN(C(=O)c2cccc(C(F)(F)F)c2)CC1=O (stereo unspecified) | -4.351 | 
46 | CCC(=O)N1CCC2(CC1)CC(CC(=O)N(C)C)c1ccc(F)cc12 (stereo unspecified) | -4.762 | 
47 | Cc1cc(NC(C)c2nnn[nH]2)n2nc(C)c(C)c2n1 (stereo unspecified) |  | 85.64
48 | COCCNC(=O)[C@H]1C[C@@H]2CCN(c3nncs3)C[C@H]2O1.O=C(O)C(F)(F)F |  | 50.75
49 | Cc1nc(NCc2ccc(F)cc2)cc(C2CCCN2)n1.Cl (stereo unspecified) | -9.094 | 
50 | CC1=C[C@@H](CN2CCCC2)[C@H](C(C)C)C[C@H]1Cc1nnc(C)o1 |  | 17.59
51 | CCC(C)Oc1ccc(CNCCc2c[nH]cn2)cc1Cl (stereo unspecified) |  | -7.702
52 | CN(C)C(=O)[C@]12CCCN(CC3CC3)C[C@H]1CN(c1ccccn1)C2.O=C(O)C(F)(F)F.O=C(O)C(F)(F)F | 0.08001 | 
53 | Cc1nccn1CCCn1cncc1-c1ccc2c(c1)CCC(C)N2C.Cl (stereo unspecified) | 17.11 | 
54 | CCCc1nnc(NCCc2noc(C3CCC3)n2)o1 |  | -16.87
55 | O=C(NCCc1ccn(-c2ccc(F)cc2)n1)C1CCCO1 (stereo unspecified) | 99.62 | 
56 | COc1ccccc1CNc1ncc(-c2cc(C)no2)c(C(C)C)n1 | -4.15 | 

From ChEMBL document CHEMBL3988442, “University of Dundee, Small-Polar-MMV Screening Library” (2021)
